The term Inhibition denotes the drop in the measured response relative to a control, in per cent. Lower therefore signals little suppression.

This note sets out measurements from ChEMBL document CHEMBL1157539, “Thousands of chemical starting points for antimalarial lead identification” (Nature, 2010).

SMILES strings stand for the structures.

The subject of this test is HepG2. The test can be described thus: GSK_TCMDC: Percent inhibition of human HepG2 cell line. Test compounds present at 10uM. The class given is functional.
Take `O=C(NC1CCN(Cc2ccccc2)CC1)c1cccc(Nc2nc(-c3ccccc3)cs2)c1`: the Inhibition is reported as 70%.
For `CCOc1ccc2c(=NN=Cc3ccc(OC)c(OC)c3)cc(C)[nH]c2c1`, the Inhibition is reported as 22%.
In the case of `COc1ccc(CNC2CCCC2)cc1-c1ccc(S(=O)(=O)NCCN2CCCC2)s1.O=C(O)C(F)(F)F` it was 17%; in that of `COc1ccc2nccc([C@@H](O)CN3CCC(NCc4cc5c(F)ccc(F)c5[nH]4)CC3)c2c1.O=C(O)C(=O)O`, 29%.
In the case of `Cn1c(Sc2ncnc3sccc23)nc2ccccc21` it was 0%.
In the case of `O=C(NC1CCCCC1)C(c1cccs1)N(CCc1ccccc1)C(=O)c1ccco1` (stereo not given) it was 0%; in that of `CC(C)(C)c1ccc(CNC(=O)c2ccc(CNC3CCC(N)CC3)s2)cc1` (stereo not given), 41%.
`Cc1sc(CNCCCNc2cc(=O)c3ccccc3[nH]2)c(C(F)(F)F)c1C.Cl` had an Inhibition of 0%.
On to `C=CCOc1ccccc1CNCC(O)c1cc(Br)cs1` (stereo not given), for which the Inhibition was determined as 25%.
With `O=C(Nc1ccc2[nH]c(-c3ccc4nc(NC(=O)C5CCCCC5)sc4c3)nc2c1)C1CCCCC1`, the Inhibition came to 84%.
In the case of `Cc1ccc(-c2cncc(-c3cc(NC4CCN(Cc5ccccc5)CC4)nc(-c4ccccc4)n3)c2)cc1` it was 0%; in that of `COc1ccc(CN(C)CCCc2ccc(NC(=O)c3cccc4c(O)c5ccccc5nc34)cc2)cc1OC`, 77%.
`CCOc1cc2ncnc(Nc3ccc(OCc4ccccc4F)c(Cl)c3)c2cc1OCC.Cl` yielded an Inhibition of 4%.
Compound `Cn1nc(-c2ccccc2F)c2cc(C(=O)NC3CCN(Cc4ccccc4)CC3)sc21` yielded an Inhibition of 5%.
The result for `CC(Nc1ncc(-c2ccsc2)c(-c2nccs2)n1)c1ccc2c(c1)OCCO2` (stereo not given) reads 14%; that for `CCCc1cc(NCC)nc(Nc2ccc(C)cc2)n1`, 22%; that for `Cc1cccc2nc(-c3ccc(-c4ccc(NC(=O)NC5CC5c5ccccc5)cc4)cc3)[nH]c12` (stereo not given), 28%.
The result for `CCn1ccc2c(N3CCCS3(=O)=O)cc(C(=O)N[C@@H](Cc3ccccc3)[C@H](O)CNC(C)(C)c3cccc(OC)c3)cc21` reads 20%.
In the case of `Cc1ccc(NC(=O)c2cn(-c3ccccc3)nc2-c2ccc(F)cc2)cc1[N+](=O)[O-]` it was 6%; in that of `COc1ccc(/C=C/C(=O)Nc2ccc(-c3ccncc3)cc2)cc1CCCN(C)C.O=C(O)/C=C\C(=O)O`, 3%; in that of `CC1(C)N=C(N)N=C(N)N1O.Cl`, 7%.
Turning to `CCN(CC)CCCNc1c2ccccc2nc2ccccc12.Cl`, the Inhibition is 17%.
In the case of `CC(C)[C@H](NC(=O)c1ccc(O)c(-c2ccc(Cl)c(Cl)c2)c1)C(=O)NCCN1CCCC1`, the Inhibition came out at 4%.
`Cc1ccc(C(=O)Nc2ccc(Cl)c(N3CCN(CCc4ccccc4)CC3)c2)cc1.O=C(O)C(F)(F)F` yielded an Inhibition of 17%.
In the case of `Cc1cc(N(C)C)nc(Nc2ccc(NC(=O)c3ccccc3F)cc2)n1` it was 0%; in that of `CNS(=O)(=O)c1ccc(NC(=O)c2cc(-c3cccnc3)nc3ccc(Br)cc23)cc1`, 9%; in that of `C/C=C/COc1ccc(-c2c(C)[nH]c(C)c(Cl)c2=O)cc1`, 0%.
The result for `Cc1ccc(C2(C)CC(C)(C)N(C(=O)COc3ccc4ccccc4c3)c3ccccc32)cc1` (stereo not given) reads 0%; that for `CC(Cc1ccc(NC(=O)c2ccc(CNCCCCc3ccccc3)cc2)cc1)NCCc1cccc(Cl)c1.Cl` (stereo not given), 100%; that for `CCOC(=O)C(C(=O)OCC)c1nc(C)ns1`, 10%.
The result for `CCN(CC)CCCC(C)Nc1c(-c2ccc(C)cc2)cnc2ccccc12` (stereo not given) reads 8%.
For the compound `COc1cccc(NC(=O)NC2CCN(CCCCCNC(=O)/C=C/c3ccc(Cl)c(Cl)c3)CC2)c1`, the Inhibition is recorded as 14%.
The result for `Clc1ccc(-c2cc(-c3csc(NCCN4CCCCC4)n3)on2)cc1` reads 81%; that for `COc1cc(Nc2nccc(N3CCC(NC(=O)c4cc5ccccc5s4)C3)n2)cc(OC)c1OC` (stereo not given), 2%; that for `CCCn1c(O)nnc1SCC(=O)Nc1cc(Cl)ccc1Cl`, 0%.
`CC1N=C(N)N=C(N)N1OCc1ccccc1.Cl` (stereo not given) came in with an Inhibition of 62%.
The compound `Fc1ccc(Nc2ccnc3cc(-c4cccc(CNCCN5CCOCC5)c4)ccc23)c(Cl)c1` registered an Inhibition of 26%.
Regarding `CC(C)NCc1ccc(-c2cccc(NC(=O)c3ccc(F)cc3)c2)cc1.O=C(O)C(F)(F)F`, the Inhibition worked out at 28%.
In the case of `Cl.O=C(NCCCCN1CCC(c2ccc3c(c2OC(=O)c2ccc(NC(=O)c4ccc(Cl)cc4)cc2)CCCC3)CC1)c1ccc(NC(=O)c2ccc(Cl)cc2)cc1` it was 62%.
On to `N#Cc1ccc(N[C@@H](CC2CCCCC2)C(=O)N[C@@H]2CCCc3ccccc32)c2ccccc12.O=C(O)C(F)(F)F`, for which the Inhibition was 12%.
